# Data from PubChem BioAssay (NCATS).
# Inconclusive results are not listed. Values without a mark were called inactive. Calls follow the shape of the dose curve; as a rule, active = well fitted inhibition curve with a large enough effect; inconclusive = small, poorly fitted or top-dose-only effect; inactive = flat fitted curve, though single readings scatter.
# Test system: CP266
# Assay: qHTS profiling for inhibitors of Plasmodium falciparum proliferation (AID 504749);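 also: 0% = DMSO vehicle and full inhibition = artemisinin control; nearly all actives have a fitted effect of over 60% in size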
# Conditions: P. falciparum in erythrocytes, SYBR Green DNA, 72 h; series mostly up to 28.7 µM; activity, negative = inhibition: at the top concentration
# Method in brief: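 SYBR Green fluorescence of parasite DNA, read after lysis and overnight dark incubation, measured growth over 72 h in erythrocyte culture at 0.3% parasitemia and 2.5% hematocrit. Data normalised to DMSO and 0.29 uM artemisinin, with plate-drift correction.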
row,Structure (SMILES),"activity, negative = inhibition"
1,O=C(Cn1ccnc1[N+](=O)[O-])NCCO,0.61%
2,CN(C/C=C/C#CC(C)(C)C)Cc1cccc2ccccc12,4.23%
3,CCN(CC)CCc1nc(-c2ccccc2)no1,4.45% [at 12.8 µM]
4,COc1nccnc1NS(=O)(=O)c1ccc(N)cc1,8.36%
5,Cn1c([N+](=O)[O-])cnc1COC(N)=O,-2.51%
6,CC[N+](CC)(CC(=O)Nc1c(C)cccc1C)Cc1ccccc1,-3.01%
7,CC1CCN(CCCC(=O)c2ccc(F)cc2)CC1,-4.55%
8,COc1ccccc1OC(=O)Oc1ccccc1OC,-9.65%
9,CN1CCCN=C1COC(=O)C(O)(c1ccccc1)C1CCCCC1 (stereo not given),-3.78%
10,O=C(/C=C/c1ccccc1)OCc1ccccc1,2.08%
11,Cc1c(Cn2ccnc2)c2ccccc2n1CCC(=O)O,0.152%
12,N[C@@H](Cc1ccc(O)cc1)C(=O)O,-0.986%
13,CC1CCc2cc(F)cc3c(=O)c(C(=O)O)cn1c23 (stereo not given),-0.598%
14,Cc1onc(-c2ccccc2)c1-c1ccc(S(N)(=O)=O)cc1,0.175%
15,COc1ccc(C(=O)NCc2ccc(OCCN(C)C)cc2)cc1OC,-1.88%
16,CCN1CC(CCN2CCOCC2)C(c2ccccc2)(c2ccccc2)C1=O (stereo not given),-2.14%
17,NS(=O)(=O)c1ccc(C(=O)O)cc1,2.45%
18,CCOC(N)=O,4.69%
19,CCOc1ccc(C(=O)OCCN(CC)CC)cc1,1.24%
20,O=C(OOC(=O)c1ccccc1)c1ccccc1,-20.2%
21,C=CCSCC1Nc2cc(Cl)c(S(N)(=O)=O)cc2S(=O)(=O)N1 (stereo not given),-0.0653%
22,Cc1c(NC(=O)c2cccnc2)c(=O)n(-c2ccccc2)n1C,-14.7% [at 12.8 µM]
23,CCCCCCCCCCC(CO)CCCCCCCC (stereo not given),6.83%
24,Cc1ncc(CO)c(CN)c1O,9.47%
25,NS(=O)(=O)c1ccc(NC(=O)CCC(=O)O)cc1,6.58%
